Screens (PubChem)
L major viab – Leishmania major promastigote growth inhibition. Leishmania major promastigotes, resazurin fluorescence viability. 200,000 compounds, 9% hits. AID 1063. inhibition, % at 10 µM; in the data active means inhibition above about 50%;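 further: promastigotes grown with compound for 44 hours at 28 °C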
CHOP inh – CHOP inhibition in unfolded protein response; CHO-K1 CHOP-promoter luciferase, tunicamycin-induced, 15-18 h; inhibition, % at 10 µM; 220,000 compounds, 3.8% hits; AID 2732;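 active means compounds that reduced the stress-induced luciferase reporter signal by more than about 70% of percent inhibition, limit read from the data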
Arbovirus anti – blocks arbovirus infection | arbovirus infection cell-based antiviral screen | inhibition, % at 10 µM | 200,000 compounds, 0.37% hits; in the data active means inhibition above about 30%
WT yeast gro inh – growth inhibition of WT yeast, mitochondrial fusion screen; mitochondrial fusion phenotypic screen, WT strain; inhibition, % at 10 µM; 190,000 compounds, 2.1% hits; AID 1362; in the data active means inhibition above about 58%; tested in S. cerevisiae
A number is an active result; i = inactive; nt = no result shown. Rows were chosen to be rich in hits. Some 12% of all compounds tested hit in one or more screens of this group.

SMILES	L major viab	CHOP inh	Arbovirus anti	WT yeast gro inh
COC(=O)c1ccc(-c2ccco2)n1Cc1nc(-c2ccc(OC)c(OC)c2)oc1C	66	i	i	i
Cc1ccc(C(C)C)c(OCC(=O)N2CCOCC2)c1	i	i	i	i
COc1ccc2occ(C(C)=O)c2c1	i	i	i	i
C=COCCn1c(=N)n(CCC)c2ccccc21	i	i	i	i
Cc1[nH]nc2c1C(c1ccc(F)cc1)C(C#N)=C(N)O2 (centres undefined)	i	i	i	i
Cc1ccc(/C=N/N2CCN(Cc3ccccc3)CC2)o1	i	i	i	i
COc1ccccc1N/C(=N/c1nc(C)cc(C)n1)NC(C)=O	60.8	i	i	i
COC(=O)c1c(NC(=O)/C=C/C(=O)O)sc(C)c1-c1ccc(C(C)C)cc1	i	i	i	i
COc1cc2[nH]c(=O)c(C(=O)NCCCN3CCOCC3)c(O)c2cc1OC	i	i	i	i
Cc1ccc(S(=O)(=O)c2cc3ccccc3oc2=O)cc1	i	i	i	i
CC(C)NC(=S)N(CCc1ccncc1)C(C)C	i	i	i	i
CC(/C=C/c1ccccc1)=N\Nc1nc(-c2ccccc2)cs1	69	i	i	i
CC1(C)CC(=O)C2=C(C1)N1C(=C(C#N)C2c2ccc(Cl)cc2)N=C(N)c2ccccc21 (centres undefined)	66	i	i	i
Cc1nn(CC(=O)NCc2cccnc2)c(C)c1[N+](=O)[O-]	i	i	i	i
COc1ccc(S(=O)(=O)n2cnc3cc(C)c(C)cc32)cc1C	i	70	i	i
COc1ccc(CC2(C)OC(c3ccc(Cl)cc3)=NN2C(C)=O)cc1 (centres undefined)	54	i	i	i
COC(=O)c1ccc2nc(Nc3nc4ccc(F)cc4s3)sc2c1	i	i	i	i
Cc1cc(C(=O)CN2CCCC2)c(C)n1-c1ccc(Cl)cc1	53	i	i	i
COc1ccc(C(=O)NCc2nnc(SCC(=O)Nc3nc4ccc(C)cc4s3)o2)cc1OC	i	i	i	i
CCOc1ccc(C(C)=O)cc1CSc1nnnn1-c1ccc(O)cc1	60	i	i	i
CSc1ccc(Cl)c(C(=O)Nc2ccc(Cl)cn2)c1	i	i	i	i
Nc1c(C(=O)NCc2ccccc2)c2nc3ccccc3nc2n1CCCN1CCOCC1	i	102	i	i
COc1ccc(CCN(C)C(=S)NC(=O)c2ccc(F)cc2Cl)cc1OC	i	i	i	i
Cc1cccc2cc(CN(CCN(C)C)C(=S)Nc3ccccc3)c(=O)[nH]c12	79	i	i	i
CCOC(=O)C1(Cc2ccc(OC)cc2)CCN(C(=O)[C@@H]2CCCN2C(C)=O)CC1	nt	i	nt	nt
SMILES	L major viab	CHOP inh	Arbovirus anti	WT yeast gro inh
CN(C)CCCN1c2ccccc2Sc2ccc(C(F)(F)F)cc21	i	i	i	95
c1ccc(-c2csc3ncnc(NCc4ccccn4)c23)cc1	nt	i	nt	nt
Cc1ccc(C(=O)/C=C/Nc2cccc(O)c2)cc1	i	i	i	i
Cn1cc(Br)c(C(=O)NNC(=O)c2ccc(Cl)cc2)n1	52.1	i	i	i
Cc1cc(NC(=O)CSc2nc3ccccc3c(=O)n2-c2ccccc2)no1	i	i	i	i
COc1ccc(Br)cc1/C=C/C(=O)Nc1ccc2ccccc2c1	i	i	i	i
COc1ccc2c(c1OC)C(=O)N1N=C(c3ccc(Br)cc3)CC21 (centres undefined)	i	i	i	i
Clc1ccc(Cl)c(OCc2cc(-c3ccccc3Cl)on2)c1	i	i	i	nt
COc1cccc(C(=O)NC(=S)Nn2cnnc2)c1OC	i	i	i	i
CCCCC1(O)CC(C(F)(F)F)=NN1C(=O)COc1ccccc1 (centres undefined)	i	i	i	i
CCN1CCN(c2nc(N)c([N+](=O)[O-])c(Nc3ccc(C)cc3)n2)CC1	i	i	i	i
CCCN1C(=O)N(c2cccc(C)c2)C(C)(O)CC1(C)C (centres undefined)	nt	i	nt	nt
O=C(Nc1ccc(SC(F)(F)F)cc1)c1ccccn1	i	i	i	i
Cc1cccc(NC(=S)N(C)Cc2cn(C)c3ccccc23)c1	69	i	i	72
COc1ccc(/C=C/C(=O)Nc2cccc(C(C)=O)c2)cc1	85	i	i	i
Clc1cccc(CN2CCC(Cc3ccccc3)CC2)c1	86	i	i	i
CCC(c1nnnn1C1CCCCC1)N1CCN(C2CCCC2)CC1 (centres undefined)	65	i	i	i
COc1ccc(-c2nc(CCl)cs2)cc1OC	i	i	i	i
O=S(=O)(c1ccc(Cl)s1)N1CCN(C/C=C/c2ccccc2)CC1	83	i	i	i
CC(C)(C)C1CCC(OC(=O)c2ccncc2)CC1 (centres undefined)	i	74.3	i	nt
